# Source: PubChem
# Sa growth 42C = S. aureus growth inhibition at 42 and 30 °C, primary screen, LtaS inhibitor project, RN4220, two temperatures. OD600, 20 h, 42 °C; stronger effect = lower value. AID 720641, 2013. relative growth, % (concentration not given with the values). 170,000 tested, 0.53% active;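 active means relative growth at most 50% at the other temperature and 20+ points below 30 °C, or under 10% at both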
# Sa helicase inh = inhibitors of S. aureus replicative helicase, primary screen, biochemical, fluorescence unwinding readout; 120,000 tested, 0.05% active; purified S. aureus helicase, fluorescence unwinding assay; AID 485395, 2010; inhibition, % (concentration not given with the values); in the data active means inhibition above about 25%, passing the limit was not always enough
# Hits are given with their value; . = inactive; / = no result shown; ! = not confirmed by another sample. Rows were chosen to be rich in hits. Some 0.52% of all compounds tested hit in one or more screens of this group.
SMILES,Sa growth 42C,Sa helicase inh
COc1ccc(-c2cc(=NC(CC(C)C)C(=O)O)c3cc(C)ccc3o2)cc1 (centres undefined),.,.
COc1ccc(C(=O)Nc2c(O)c3ccccc3oc2=O)cc1OC,.,.
O=C(O)c1cccc(-c2ccc(/C=C3\Sc4ccccc4C3=O)o2)c1,.,.
Cc1ccc(NCc2nnc(SCC(=O)O)n2-c2cccc(Cl)c2)cc1,.,.
Cc1cccc(NC(=O)c2nc(S(C)(=O)=O)ncc2Cl)c1,1.0,/
C[C@@H]1CN(c2c(F)c(N)c3c(=O)c(C(=O)O)cn(C4CC4)c3c2F)C[C@H](C)N1,-0.1,/
COc1cccc(-c2nc(CS(=O)(=O)CC(=O)NC(C)c3ccccc3)c(C)o2)c1 (centres undefined),.,.
CC(N)c1ccc(-c2ccccc2)cc1 (centres undefined),.,.
COc1cccc(NC(=O)CSc2nnc(N)s2)c1,.,.
O=c1cc(-c2ccccc2)nc(SCCOc2ccccc2F)[nH]1,.,.
Nc1cc(C(=O)O)c2ccccc2n1,.,.
O=C(c1cc2ccc3cccnc3c2[nH]1)N1CCN(Cc2ccccc2)CC1,.,.
Cc1ccc(/C=C2\CCCC(CN(C)C)C2=O)cc1 (centres undefined),-0.2,/
CCc1ccc(-n2c(=O)oc3ccc(Cl)cc3c2=O)cc1,.,.
C=C(NC(=O)C(=C)NC(=O)c1csc(C2=NC3c4csc(n4)C4NC(=O)c5csc(n5)C(C(C)(O)C(C)O)NC(=O)C5CSC(=N5)C(=CC)NC(=O)C(C(C)O)NC(=O)c5csc(n5)C3(CC2)NC(=O)C(C)NC(=O)C(=C)NC(=O)C(C)NC(=O)C(C(C)CC)NC2C=Cc3c(C(C)O)cc(nc3C2O)C(=O)OC4C)n1)C(N)=O (centres undefined),-1.0,/
O=S(=O)(Nc1cccnc1)c1cc(C(F)(F)F)cc(C(F)(F)F)c1,.,/
Clc1ccc(-c2cnc3nonc3n2)cc1,0.0,.
CCCCCN1COc2ccc3c4c(c(=O)oc3c2C1)CCC4,.,.
OC(c1ccccc1)c1ccc2c(c1)c1c3n2CCNC3CCC1 (centres undefined),.,.
O=C1C2SCCN2C(=S)N1c1cccc(C(F)(F)F)c1 (centres undefined),46,/
CC(C)OC(=O)c1ccc2[nH]c3c(c2c1)CCCC3,34,.
COC(=O)c1cn(NC(=O)CSc2ccncc2)c(=O)c2ccccc12,.,.
CN1CCC(N(C)Cc2cc(=O)oc3cc4c(cc23)CCC4)CC1,0.3,.
COc1cccc(OC)c1/C(O)=C(\C#N)c1nc2ccccc2s1,1.4,.
O=C(Nc1ccc(Oc2ncnc3sc4c(c23)CCCCC4)cc1)c1ccco1,.,.
SMILES,Sa growth 42C,Sa helicase inh
Cc1ccc2oc(=O)c3cc(C(=O)NCCCN4CCN(C)CC4)sc3c2c1,.,.
O=S(=O)(c1ccccc1)c1nnn2c1nc(N1CCCCC1)c1sccc12,.,.
CC(C)(C)c1ccc(Cn2c(N)nc3ccccc32)cc1,6.3,.
CC(NC(=O)Cc1ccccc1)C(c1ccccc1)N1CCOCC1 (centres undefined),.,.
CCN(CC)S(=O)(=O)c1ccc(C(=O)Nc2nnc(-c3ccc(S(C)(=O)=O)cc3)o2)cc1,.,.
CCc1ccc(OC(=O)/C=C/c2ccco2)cc1,.,.
Cc1nc(-c2c[nH]c(C(=O)O)c2)cs1,.,49.0
COc1nc(OC)nc(N2CCN(c3cc(C)ccc3C)CC2)n1,.,.
Oc1c(Cl)cc(Cl)cc1Sc1cc(Cl)cc(Cl)c1O,-0.6,/
COCC1=C(C(=O)OC(C)OC(=O)OC(C)C)N2C(=O)[C@@H](NC(=O)C(=NOC)c3csc(N)n3)[C@H]2SC1 (some centres undefined),.,/
O=C(OCCCCN1C(=O)c2ccccc2C1=O)C1=NN(c2ccccc2)C(=O)CC1,.,.
S=C(NCc1ccco1)NC1OCCOC1NC(=S)NCc1ccco1 (centres undefined),.,.
CCOC(=O)c1cc(-c2ccccc2)sc1NC(=S)Nn1cnnc1,.,.
CCN(CC)CCCNc1nc2cc(OC)c(OC)cc2c2nc(-c3ccccc3)nn12,.,74.0
COc1cc(-c2nc3ncccn3c2Nc2ccc(OC)c(OC)c2)ccc1O,.,.
Cc1ccc2c(c1)c1c3n2CCCNC3CCC1 (centres undefined),.,.
Cc1nn(-c2ccccc2)c2[nH]cc(C(=O)Nc3ccccc3)c(=O)c12,8.8,.
Cc1[nH]c2ccc(C(=O)NC3CC3)cc2c1C,.,.
Cc1c(CC#N)ccc2ccccc12,.,/
Cc1ccc2oc(=O)c3cc(C(=O)NCCN4CCCCC4C)sc3c2c1 (centres undefined),.,46.0
O=c1cc[nH]cc1-c1ccc(Cl)cc1,-0.8,.
N=C1/C(=C2\Nc3ccccc3S2)CC(=O)N1Cc1ccco1,.,.
